Over roughly 39,000 sequences, “fluorescence intensity (a.u.)” has its median near 4,300; the highest 2% begin near 39,000. The list comes from a sample in which the highest values are over-represented; it also holds similar and randomly drawn sequences.
The sequences below were run against T1, OsSMF1 (Oryza sativa, UniProt Q6ZLB0 1-436) (assay: protein-binding microarray (RPBM); PBS, 2% BSA, 51.3 ng/ul salmon testes DNA, 50 uM zinc acetate, 200 nM TF, 25 C, 1 h; high values mean tight binding). Settings: protein: recombinant; tags: N-terminal polyhistidine and DsRed monomer fusion (pET32a); chain copies: 2; label: CyDye5-dUTP incorporated in the synthesized complementary strand; 3' TTTTT single-stranded linker to array surface; dsDNA, one strand shown.
T1 sequence: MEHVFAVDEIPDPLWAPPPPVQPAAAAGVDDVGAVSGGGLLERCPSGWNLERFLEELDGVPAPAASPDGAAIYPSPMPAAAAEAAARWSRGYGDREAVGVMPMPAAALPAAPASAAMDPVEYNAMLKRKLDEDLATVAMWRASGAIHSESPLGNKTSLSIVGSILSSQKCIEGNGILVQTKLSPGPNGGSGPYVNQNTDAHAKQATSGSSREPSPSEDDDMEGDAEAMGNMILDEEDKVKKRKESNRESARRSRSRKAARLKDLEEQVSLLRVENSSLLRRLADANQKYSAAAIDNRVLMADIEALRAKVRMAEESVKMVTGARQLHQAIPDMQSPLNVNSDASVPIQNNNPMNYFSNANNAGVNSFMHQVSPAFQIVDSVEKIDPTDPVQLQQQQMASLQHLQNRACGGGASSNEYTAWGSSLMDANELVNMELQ
In short: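 The binding signal is fluorescence intensity per feature, in arbitrary units, read on an Axon 4000B scanner. Polyhistidine- and DsRed-tagged transcription factors (N-terminal fusions) from E. coli BL21-CodonPlus were purified on Ni–NTA and applied at 200 nM for 1 h at 25 °C to a double-stranded, BSA-blocked custom Agilent array in buffer with 50 µM zinc acetate.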

Question: How did the binding signal turn out when “AAAGGCACAGCAGGATGAAGATCTTGAAATGTTTCTTTGGCGGAGTCACCTAGTGCAG” was run?
Answer: 6510 fluorescence intensity (a.u.)

Question: Which binding signal does the source give for “CAAAAGGGAATGCTTTAGGCAGATCATGGAGATAAAGACTCGGAGTCACCTAGTGCAG” here?
Answer: 39000 fluorescence intensity (a.u.)

Question: Which binding signal does the source give for “AGAACCTTCCGCGCTTCCGTGCTCCCCACCGCCACCTCGCCGGAGTCACCTAGTGCAG” here?
Answer: 3430 fluorescence intensity (a.u.)

Question: For “CCACCTAACACTAATCAACCAGTCAACCACCACATCTTCCCGGAGTCACCTAGTGCAG”, which binding signal is on record?
Answer: 3820 fluorescence intensity (a.u.)

Question: For “ACCCATATAATTAAGGTGCCAATGCTGCTAATACTCTCTCCGGAGTCACCTAGTGCAG”, which binding signal is on record?
Answer: 46100 fluorescence intensity (a.u.)

Question: How did the binding signal turn out when “CCGGGCTACCATCGCGGCGACGAAACGTGCATCATCATCCCGGAGTCACCTAGTGCAG” was run?
Answer: 3850 fluorescence intensity (a.u.)

Question: “TCCGTATGAAATAGTGTCTCCGTCAGATTGGGGAAGCGGGCGGAGTCACCTAGTGCAG” was tested. Which binding signal did it give?
Answer: 3200 fluorescence intensity (a.u.)

Question: “GTAGAATTATAAAATATATTGTGTACACAATAGGTTTATGCGGAGTCACCTAGTGCAG” was tested. Which binding signal did it give?
Answer: 3330 fluorescence intensity (a.u.)

Question: With “TCGCCCGCGCCCACTGACACGTGGGGCCCGGCACGTGGGCCGGAGTCACCTAGTGCAG” as the sequence, how does the binding signal read?
Answer: 11500 fluorescence intensity (a.u.)

Question: How did the binding signal turn out when “TAACCATGTAATTCCTCTGAAAATCCACAGATGAACTAGCCGGAGTCACCTAGTGCAG” was run?
Answer: 3360 fluorescence intensity (a.u.)

Question: With “CAGGATGCCACGTCAGCGCCCTCTATCTCTTTCCCCTCCTCGGAGTCACCTAGTGCAG” as the sequence, how does the binding signal read?
Answer: 51300 fluorescence intensity (a.u.)

Question: How did the binding signal turn out when “TGAGCCCATTCTATCTTGTACCAATTTGTGGGATATGGCCCGGAGTCACCTAGTGCAG” was run?
Answer: 41000 fluorescence intensity (a.u.)

Question: For “TGGTGTGTAATTTGTGCAAATTCTAAGCAAATGCAAATTGCGGAGTCACCTAGTGCAG”, which binding signal is on record?
Answer: 17200 fluorescence intensity (a.u.)

Question: “CAGGGAGCATTGAGATTCACTTTGTCACGATGGTAATATACGGAGTCACCTAGTGCAG” was tested. Which binding signal did it give?
Answer: 22600 fluorescence intensity (a.u.)

Question: “GGCCCCACATGTCATCTCCTCCCTTTCTTCTTCCTCCCCTCGGAGTCACCTAGTGCAG” was tested. Which binding signal did it give?
Answer: 4040 fluorescence intensity (a.u.)

Question: Which binding signal does the source give for “GCAGCCATTTACGCTTTCCACGTCAGTGCATGATGGAGTACGGAGTCACCTAGTGCAG” here?
Answer: 16800 fluorescence intensity (a.u.)

Question: Which binding signal does the source give for “GTAGCGGCTGCGGCGCTCCAGCTCCTCGGAGGCCCGGTCCCGGAGTCACCTAGTGCAG” here?
Answer: 3790 fluorescence intensity (a.u.)

Question: How did the binding signal turn out when “CTCCCCACTCACTGCCAGGTGGGCCCACCTTGTCGGATTACGGAGTCACCTAGTGCAG” was run?
Answer: 3530 fluorescence intensity (a.u.)

Question: For “ATGTCAAGACAACAACAGTTGTAAATGTGATCTGGACATACGGAGTCACCTAGTGCAG”, which binding signal is on record?
Answer: 3540 fluorescence intensity (a.u.)

Question: How did the binding signal turn out when “TCCCTGCGAAATTGTACACATCAACACAACATAAGGTCGACGGAGTCACCTAGTGCAG” was run?
Answer: 3700 fluorescence intensity (a.u.)

Question: “GGCAAATCGGTAATTGCCATGTCACAAGAGTGGCAAATAGCGGAGTCACCTAGTGCAG” was tested. Which binding signal did it give?
Answer: 8900 fluorescence intensity (a.u.)

Question: Which binding signal does the source give for “CACCCGCCATCGTGGCGGACATTCCAGTATAGGTACGGCACGGAGTCACCTAGTGCAG” here?
Answer: 6150 fluorescence intensity (a.u.)

Question: For “TGGTGGTGGAAATTTTGGAAATCGTGAGGGCTACACATACCGGAGTCACCTAGTGCAG”, which binding signal is on record?
Answer: 3550 fluorescence intensity (a.u.)

Question: “CGTCGACCACCACCACGCTCTTGCCCCTGATGACGCCGTGCGGAGTCACCTAGTGCAG” was tested. Which binding signal did it give?
Answer: 6870 fluorescence intensity (a.u.)

Question: Which binding signal does the source give for “CGGCTTCCCGACGGTGGCGGCGCACGTGGGCGAGGCTGAGCGGAGTCACCTAGTGCAG” here?
Answer: 3800 fluorescence intensity (a.u.)

Question: With “ATCTAATTGCCACATAAGCACTACGTCAATAACACGTTAGCGGAGTCACCTAGTGCAG” as the sequence, how does the binding signal read?
Answer: 10100 fluorescence intensity (a.u.)

Question: For “CCGCCCCACGCGGCGCCACCACACCACCGCGCGCGTCGCTCGGAGTCACCTAGTGCAG”, which binding signal is on record?
Answer: 5900 fluorescence intensity (a.u.)

Question: For “GCCCACAAGCGCTCGGCTCGAAACGCCACGTCACCACGCTCGGAGTCACCTAGTGCAG”, which binding signal is on record?
Answer: 43800 fluorescence intensity (a.u.)

Question: How did the binding signal turn out when “TAGTTAATAAAAGTCAAAATGAAGTCACAATTTGCCACGTCGGAGTCACCTAGTGCAG” was run?
Answer: 8180 fluorescence intensity (a.u.)

Question: Which binding signal does the source give for “CATCTAATTGCCACATAAGCGCCACGTCAACGACACGTTGCGGAGTCACCTAGTGCAG” here?
Answer: 41300 fluorescence intensity (a.u.)

Question: For “TATTAATTTCCAAATAAATTGCTATGTCAATGCCACGTCACGGAGTCACCTAGTGCAG”, which binding signal is on record?
Answer: 40900 fluorescence intensity (a.u.)

Question: With “ATGCCACATAAACCCTACGTCAATGCCACGTGGGACAAAGCGGAGTCACCTAGTGCAG” as the sequence, how does the binding signal read?
Answer: 22600 fluorescence intensity (a.u.)

Question: How did the binding signal turn out when “AGCAGTAACCACGAAAGCGCTCGGCTCCACACGCCACGCACGGAGTCACCTAGTGCAG” was run?
Answer: 3280 fluorescence intensity (a.u.)

Question: With “CACGTAAGCGTCACGTCAATGCCACGTGGGACGGTGACCTCGGAGTCACCTAGTGCAG” as the sequence, how does the binding signal read?
Answer: 27900 fluorescence intensity (a.u.)

Question: “TGCGGATCTAATTGCCACGTAAGCGCCACGACAATGACACCGGAGTCACCTAGTGCAG” was tested. Which binding signal did it give?
Answer: 16800 fluorescence intensity (a.u.)

Question: “CCCACCTTTCAAATTCCACGTCCGCCAATAATATTATTACCGGAGTCACCTAGTGCAG” was tested. Which binding signal did it give?
Answer: 6710 fluorescence intensity (a.u.)

Question: “TTGCCACGTAATCGCTACGTCAATGCCACGTGGGACGGAGCGGAGTCACCTAGTGCAG” was tested. Which binding signal did it give?
Answer: 43800 fluorescence intensity (a.u.)

Question: With “CTGTCCATTGATCTGTCCCTGGCAGCGACGTGACGTCCCACGGAGTCACCTAGTGCAG” as the sequence, how does the binding signal read?
Answer: 4890 fluorescence intensity (a.u.)

Question: How did the binding signal turn out when “GCTTCGTGGGCCTCTCACTTGAGTCACTGGCACTCCATTCCGGAGTCACCTAGTGCAG” was run?
Answer: 3570 fluorescence intensity (a.u.)

Question: Which binding signal does the source give for “TCCAAAATATTAGCATGGCACAGATTGGCACTACCCTTGTCGGAGTCACCTAGTGCAG” here?
Answer: 3280 fluorescence intensity (a.u.)

Question: “CGTAGAGGAATAACAATGGAACGTCATCCCTCTCTGTTCGCGGAGTCACCTAGTGCAG” was tested. Which binding signal did it give?
Answer: 4120 fluorescence intensity (a.u.)

Question: Which binding signal does the source give for “GGTTCCATGCCTCGCCGTTTATCTATCTAATTTACTAGCACGGAGTCACCTAGTGCAG” here?
Answer: 3170 fluorescence intensity (a.u.)

From article PMC7819943, “Rice protein-binding microarrays: a tool to detect cis-acting elements near promoter regions in rice”
